The source of these data is PubChem BioAssay.

Experiment [1] can be described thus: antimalarial activity against Dd2 strain (AID 2302;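 active means growth inhibition above 50% at the single 2 µM test dose, taken to imply half-maximal potency below 2 µM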;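 further: 0% = DMSO untreated growth and 100% = chloroquine plus artemisinin killed control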). To be noted: P. falciparum Dd2 in RBCs, LDH growth readout, 72 h; at 2 µM; stronger effect = higher value.
A short description of experiment [2]: HepG2 cytotoxicity, primary screen, cytotoxicity control for P. falciparum antimalarial project, cell-based, ATP luminescence (AID 2303;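 active means inhibition above 50%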;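 further: 0% = DMSO wells and 100% = digitonin-killed cells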). As to conditions: HepG2 viability, 24-48 h, at 10 µM, stronger effect = higher value.
In experiment [3] the target is L-lactate dehydrogenase (Plasmodium falciparum (isolate CDC / Honduras)) (UniProt Q27743). Description: PfLDH activity inhibition – cell lysate, 3D7 strain, counter-screen for P. falciparum growth inhibition project (AID 2304).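 Further: 0% = vehicle and 100% = reference inhibitor.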 To be noted: P. falciparum 3D7 crude extract, LDH APAD/NBT absorbance; at 2 µM; stronger effect = higher value. (In general: The purpose of a counterscreen is to sort out artefacts and off-target activity.)

A short description of experiment [4]: inhibition of 3D7 malaria parasite growth – strain 3D7 (AID 2306).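 Further: 0% = DMSO wells and 100% = chloroquine plus artemisinin control wells.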 To be noted: P. falciparum 3D7 erythrocytic growth, LDH absorbance, 72 h; at 2 µM; stronger effect = higher value.
Experiment [5] deals with Calcium-dependent protein kinase 1 (Plasmodium falciparum (isolate 3D7)) (UniProt P62344). Description: PfCDPK1 kinase inhibitors, biochemical, TCAMS library (AID 1159585; cut-off not given, nearly all actives have IC50 up to about 0.98 µM;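 further: inhibitors leave more ATP so luminescence rises with inhibition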). As to conditions: recombinant PfCDPK1, Kinase-Glo ATP depletion luminescence. (In general: In Kinase-Glo more light means more ATP remaining.)
Experiment [6] deals with Plasmodium falciparum protein kinase 6 (PK6, PF3D7_1337100) (UniProt Q8IDW1). Briefly: PfPK6 kinase inhibitors, biochemical, TCAMS library (AID 1159586). As to conditions: recombinant PfPK6, Kinase-Glo ATP depletion luminescence.
Experiment [7] has as its target Protein kinase 7 (PK7), Plasmodium falciparum 3D7 (PF3D7_0213400) (UniProt Q7YTF7). Description: inhibition of Plasmodium PK7 catalytic activity – biochemical, TCAMS antimalarial set, Kinase-Glo luminescence (AID 1159587). As to conditions: recombinant PfPK7, Kinase-Glo ATP depletion luminescence.
Experiment [8] has as its target Calcium-dependent protein kinase 4 (Plasmodium falciparum (isolate 3D7)) (UniProt Q8IBS5). Description: PfCDPK4 kinase inhibitors, biochemical, TCAMS library (AID 1159588; cut-off not given, nearly all actives have IC50 up to about 0.91 µM). As to conditions: recombinant PfCDPK4, Kinase-Glo ATP depletion luminescence.

Structures are written as SMILES. Where “and” joins values, the source holds several entries; their conditions need not be identical. Identical values can stand only once. For some assays here: Results with a measured potency or affinity are listed apart. Where a structure was tested more than once in an assay, its records may differ in their call. Calls of active or inactive are those of the source. Unless noted, how the calls were made is not given here.

L-lactate dehydrogenase (Plasmodium falciparum (isolate CDC / Honduras)), sequence (Q27743 whole entry, looked up): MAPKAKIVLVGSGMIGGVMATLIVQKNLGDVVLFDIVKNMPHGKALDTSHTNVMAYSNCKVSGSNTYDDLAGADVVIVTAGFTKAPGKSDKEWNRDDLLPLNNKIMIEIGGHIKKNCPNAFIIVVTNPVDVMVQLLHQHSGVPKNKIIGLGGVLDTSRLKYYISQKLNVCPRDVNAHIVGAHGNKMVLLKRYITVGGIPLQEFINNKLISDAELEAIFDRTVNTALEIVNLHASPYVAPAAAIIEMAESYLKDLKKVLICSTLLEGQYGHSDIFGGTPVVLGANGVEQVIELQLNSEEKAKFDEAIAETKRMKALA
Plasmodium falciparum protein kinase 6 (PK6, PF3D7_1337100), sequence (Q8IDW1 1-305): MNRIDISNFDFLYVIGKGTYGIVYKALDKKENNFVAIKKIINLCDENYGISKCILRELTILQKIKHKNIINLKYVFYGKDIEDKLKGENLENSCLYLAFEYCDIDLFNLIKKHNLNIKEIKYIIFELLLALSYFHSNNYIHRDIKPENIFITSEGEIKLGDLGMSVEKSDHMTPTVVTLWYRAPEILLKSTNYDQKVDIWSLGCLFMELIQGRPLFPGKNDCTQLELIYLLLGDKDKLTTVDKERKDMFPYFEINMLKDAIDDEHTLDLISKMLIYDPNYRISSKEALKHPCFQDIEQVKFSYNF
Protein kinase 7 (PK7), Plasmodium falciparum 3D7 (PF3D7_0213400), sequence (Q7YTF7 1-343): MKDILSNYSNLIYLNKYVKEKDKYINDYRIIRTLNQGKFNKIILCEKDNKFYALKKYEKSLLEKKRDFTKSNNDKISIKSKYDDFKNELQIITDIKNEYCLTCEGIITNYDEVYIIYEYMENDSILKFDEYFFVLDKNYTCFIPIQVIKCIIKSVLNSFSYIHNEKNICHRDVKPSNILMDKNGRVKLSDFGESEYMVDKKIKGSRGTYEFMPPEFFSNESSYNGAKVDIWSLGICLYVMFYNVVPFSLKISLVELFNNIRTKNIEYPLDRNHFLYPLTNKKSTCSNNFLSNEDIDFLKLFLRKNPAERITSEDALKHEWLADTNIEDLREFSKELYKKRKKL
Calcium-dependent protein kinase 1 (Plasmodium falciparum (isolate 3D7)), sequence (P62344 whole entry, looked up): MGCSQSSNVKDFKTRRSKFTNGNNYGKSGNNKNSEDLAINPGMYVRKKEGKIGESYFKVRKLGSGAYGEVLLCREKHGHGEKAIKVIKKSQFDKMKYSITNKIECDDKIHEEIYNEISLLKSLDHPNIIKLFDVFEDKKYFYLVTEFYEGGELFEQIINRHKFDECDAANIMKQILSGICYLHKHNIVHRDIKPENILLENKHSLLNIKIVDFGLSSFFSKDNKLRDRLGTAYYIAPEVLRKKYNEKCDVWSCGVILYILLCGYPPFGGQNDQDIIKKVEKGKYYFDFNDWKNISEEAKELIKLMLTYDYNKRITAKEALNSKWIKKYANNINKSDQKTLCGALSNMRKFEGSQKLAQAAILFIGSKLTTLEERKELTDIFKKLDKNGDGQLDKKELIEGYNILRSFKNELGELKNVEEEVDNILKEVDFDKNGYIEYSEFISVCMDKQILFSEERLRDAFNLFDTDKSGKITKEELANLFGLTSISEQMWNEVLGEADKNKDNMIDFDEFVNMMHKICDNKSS
Calcium-dependent protein kinase 4 (Plasmodium falciparum (isolate 3D7)), sequence (Q8IBS5 whole entry, looked up): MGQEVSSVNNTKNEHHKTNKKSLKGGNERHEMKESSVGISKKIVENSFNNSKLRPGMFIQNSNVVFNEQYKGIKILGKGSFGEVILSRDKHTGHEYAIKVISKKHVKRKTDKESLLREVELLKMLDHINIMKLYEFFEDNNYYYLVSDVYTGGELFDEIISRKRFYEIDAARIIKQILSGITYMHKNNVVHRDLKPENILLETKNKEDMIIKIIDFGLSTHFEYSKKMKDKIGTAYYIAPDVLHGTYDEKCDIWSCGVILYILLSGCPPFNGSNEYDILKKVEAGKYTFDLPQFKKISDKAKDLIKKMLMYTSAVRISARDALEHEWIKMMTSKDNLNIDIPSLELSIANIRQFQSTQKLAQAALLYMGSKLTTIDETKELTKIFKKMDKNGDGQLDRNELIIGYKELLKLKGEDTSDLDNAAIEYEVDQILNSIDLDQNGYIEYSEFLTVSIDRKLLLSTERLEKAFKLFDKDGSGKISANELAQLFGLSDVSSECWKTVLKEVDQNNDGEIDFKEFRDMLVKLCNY

As to `NC1=NC(c2ccccc2)(c2cccc(O)c2)C(=O)N1CCCc1ccccc1` (configuration not stated), the growth inhibition is 38% (inactive) and 93% (active) in experiment [1]; 85% (active) and 98% (active) in experiment [4]. Also, the inhibition is -2% (inactive) in experiment [2]; -2% (inactive) and 4% (inactive) in experiment [3]. Further, the result in experiment [5], in experiment [6], in experiment [7] and in experiment [8] was inactive.

Take `N#CC(c1ccc(Br)cc1)c1ccc2c(C(F)(F)F)cc(C(F)(F)F)nc2n1` (configuration not stated): the values for the growth inhibition in experiment [1] and in experiment [4] were 98% (active) and 101% (active), respectively. For the same compound, the values for the inhibition in experiment [2] and in experiment [3] were 75% (active) and -2% (inactive), respectively. In addition, the outcome in experiment [5], in experiment [6], in experiment [7] and in experiment [8] was inactive.

As to `O=C(C=Cc1ccc(C(=O)Nc2ccc(C3=NCCN3)cc2)cc1)Nc1ccc(C2=NCCN2)cc1`, the results for the growth inhibition in experiment [1] and in experiment [4] were 101% (active) and 97% (active), respectively. In addition, the inhibition is -7% (inactive) in experiment [2] and 3% (inactive) in experiment [3]. Also, the outcome in experiment [5], in experiment [6], in experiment [7] and in experiment [8] was inactive.

As for `C[C@@H]1CN(c2nc(NCCc3ccc(O)cc3)nc(NCc3ccccc3-c3ccc(C(F)(F)F)cc3)n2)C[C@H](C)N1`, the growth inhibition is 68% (active) in experiment [1] and 100% (active) in experiment [4]. Moreover, the inhibition in experiment [2] is 24% (inactive); in experiment [3] it was 7% (inactive). The result in experiment [5], in experiment [6], in experiment [7] and in experiment [8] was inactive.

On to `COc1ccc(-n2ccnc2SCC(=O)Nc2cc(C)ccc2C)c(OC)c1`, for which the growth inhibition in experiment [1] was 93% (active); in experiment [4], 94% (active). The results for the inhibition in experiment [2] and in experiment [3] were 2% (inactive) and -3% (inactive), respectively. The outcome in experiment [5], in experiment [6], in experiment [7] and in experiment [8] was inactive.

On to `O=C(/C=C/c1ccc(Cl)c(Cl)c1)NC1CCN(CCCNC(=O)c2cccc(Cl)c2)CC1`, for which the growth inhibition in experiment [1] is 28% (inactive); in experiment [4], 100% (active). Further, the inhibition in experiment [2] is 36% (inactive); in experiment [3] it was -2% (inactive). The outcome in experiment [5], in experiment [6], in experiment [7] and in experiment [8] was inactive.

On to `COc1ccc(CCn2c(=N)c(C(=O)NCc3cccnc3)cc3c(=O)n4cccc(C)c4nc32)cc1`, for which the growth inhibition in experiment [1] is 12% (inactive); in experiment [4] it was 92% (active). Also, the inhibition in experiment [2] is 5% (inactive); in experiment [3], 0% (inactive). The result in experiment [5], in experiment [6], in experiment [7] and in experiment [8] was inactive.

As to `Cc1ccc(CN2CCN(Cc3cccc(NC(=O)c4cccs4)c3)CC2)cc1C`, the growth inhibition was 68% (active) in experiment [1] and 96% (active) in experiment [4]. Moreover, the inhibition in experiment [2] is 41% (inactive); in experiment [3], 2% (inactive). Also, the result in experiment [5], in experiment [6], in experiment [7] and in experiment [8] was inactive.

Consider `O=C(Nc1cccc(-c2cccc(-c3nc4ccccc4[nH]3)c2)c1)N[C@@H]1C[C@H]1c1ccccc1`, for which the growth inhibition in experiment [1] was 22% (inactive) and 27% (inactive); in experiment [4] it was 87% (active) and 90% (active). For the same compound, the inhibition in experiment [2] was 40% (inactive) and 8% (inactive); in experiment [3], 2% (inactive) and 1% (inactive). The result in experiment [5], in experiment [6], in experiment [7] and in experiment [8] was inactive.

As for `Cc1cc(N[C@@H](Cc2ccccc2)C(=O)NC2CCCC2)nc(NCCc2cccs2)n1`, the growth inhibition in experiment [1] was 14% (inactive); in experiment [4], 99% (active). The inhibition is -6% (inactive) in experiment [2] and -2% (inactive) in experiment [3]. Also, the outcome in experiment [5], in experiment [6], in experiment [7] and in experiment [8] was inactive.

For the compound `O=C(NCCCCCN1CCC(c2c[nH]c3ccccc23)CC1)Nc1ccc(I)cc1`, the growth inhibition in experiment [1] is -1% (inactive); in experiment [4], 100% (active). The values for the inhibition in experiment [2] and in experiment [3] were 51% (active) and 2% (inactive), respectively. In addition, the result in experiment [5], in experiment [6], in experiment [7] and in experiment [8] was inactive.

In the case of `O=C(/C=C/c1ccc(Cl)c(Cl)c1)NC1CCC(CN2CCC(c3c[nH]c4ccncc34)CC2)CC1` (configuration not stated), the growth inhibition in experiment [1] was 96% (active); in experiment [4], 100% (active). The results for the inhibition in experiment [2] and in experiment [3] were 16% (inactive) and -1% (inactive), respectively. The result in experiment [5], in experiment [6], in experiment [7] and in experiment [8] was inactive.

In the case of `CS(=O)(=O)c1ccc(CCNCc2ccc(-c3ccc(CN(C(=O)c4cccc(C#N)c4)C4CCN(Cc5ccccc5)CC4)cc3)nc2)cc1`, the values for the growth inhibition in experiment [1] and in experiment [4] were 56% (active) and 96% (active), respectively. Moreover, the inhibition in experiment [2] was 20% (inactive); in experiment [3], 1% (inactive). The result in experiment [5], in experiment [6], in experiment [7] and in experiment [8] was inactive.

On to `CCCS(=O)(=O)N1CCC(CO)(Cc2ccccc2C(F)(F)F)CC1`, for which the growth inhibition in experiment [1] is 57% (active); in experiment [4], 97% (active). Besides, the inhibition was -1% (inactive) in experiment [2] and -2% (inactive) in experiment [3]. Also, the outcome in experiment [5], in experiment [6], in experiment [7] and in experiment [8] was inactive.

As for `Cn1ncc2c3c(CCN4CCC(NCc5cc6c(cn5)OCCO6)CC4)c(Cl)cnc3ccc21`, the growth inhibition in experiment [1] was 34% (inactive); in experiment [4], 95% (active). Besides, the inhibition in experiment [2] was 1% (inactive); in experiment [3], 0% (inactive). Also, the outcome in experiment [5], in experiment [6], in experiment [7] and in experiment [8] was inactive.

For the compound `CS(=O)(=O)c1ccc2nc(NC(=O)c3csnn3)sc2c1`, the growth inhibition in experiment [1] was 95% (active); in experiment [4], 90% (active). Moreover, the values for the inhibition in experiment [2] and in experiment [3] were 3% (inactive) and 0% (inactive), respectively. The result in experiment [5], in experiment [6], in experiment [7] and in experiment [8] was inactive.

Turning to `NOCCCOc1ccc(Cl)cc1`, the figures for the growth inhibition in experiment [1] and in experiment [4] were 0% (inactive) and 98% (active), respectively. Further, the values for the inhibition in experiment [2] and in experiment [3] were 12% (inactive) and 0% (inactive), respectively. Further, the outcome in experiment [5], in experiment [6], in experiment [7] and in experiment [8] was inactive.

For the compound `O=C(NCCc1ccc(Cl)c(Cl)c1)c1ccc(CNC(=O)c2ccc(O)c(-c3ccc(Cl)c(Cl)c3)c2)cc1`, the growth inhibition in experiment [1] was 3% (inactive); in experiment [4], 97% (active). Further, the values for the inhibition in experiment [2] and in experiment [3] were 0% (inactive) and -6% (inactive), respectively. The result in experiment [5], in experiment [6], in experiment [7] and in experiment [8] was inactive.

Take `Cc1[nH]c2cccc(F)c2c(=O)c1Cc1ccc(Cl)cc1` (tested in a mixture with another compound): the growth inhibition was 94% (active) and 92% (active) in experiment [1]; 94% (active) and 93% (active) in experiment [4]. Moreover, the inhibition was 7% (inactive) and 6% (inactive) in experiment [2]; 5% (inactive) in experiment [3]. Besides, the outcome in experiment [5], in experiment [6], in experiment [7] and in experiment [8] was inactive.

Broadly, the inhibition is the change of the read-out against control, counted positive when it falls.
